Compound activity from PubChem.
CFTR F508del cor = F508del CFTR correction, initial screen, CFBE line, single point | 0.36% of 350,000 active | activity (quench increase), % at 7.58 µM | CFBE cells, YFP halide quenching; stimulated with forskolin plus potentiator P3; % fluorescence drop versus neutral controls;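 active = mean added fluorescence quench of at least 8% versus neutral control, with both replicates also reaching 8%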;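 also: cells transiently co-express mutant CFTR-F508del with the halide-sensitive YFP; corrector assay measuring rescue of mutant channel to the surface after 24 h compound exposure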
GSIS activator = GLuc luminescence reporter in INS-1E cells, primary screen for activators of glucose-dependent secretion of insulin; INS-1E GLuc reporter insulin secretion, 2-3 h; 0.61% of 370,000 active; activation, % at 16.6 µM;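 active = lowest replicate activation of at least 40%, so every replicate reaches that level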;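 also: 0% = median of neutral control wells and 100% = median of IBMX positive control wells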
HIV Env fusion = inhibitors of HIV-1 Env-driven cell-cell fusion, primary screen, HeLa-JRFL effector, CEM21 target cells, luciferase. inhibition, % at 12.3 µM. 1.1% of 360,000 active. AID 651610, 2012;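 active = mean replicate inhibition score of at least 50 and every replicate individually at or above 50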;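 also: 0% = plate neutral controls and 100% = maraviroc near 300 nM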
Wnt bcat act = Wnt/beta-catenin pathway activators, primary screen, cell-based, plate reader, single point | Wnt/beta-catenin reporter cell assay, activator | activation, % at 9.35 µM | 1.2% of 300,000 active; in the data active = activation above about 30%, passing the limit was not always enough;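 also: 0% = neutral control wells and 100% = positive control wells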
MITF act = activators of MITF-driven TRPM1 promoter reporter, primary screen, cell-based, SK-MEL-5, luciferase, single point | AID 588334, 2011 | SK-MEL-5 TRPM1-promoter luciferase, 24 h; % of positive control, neutral wells = 0 | 0.75% of 300,000 active | activation, % at 12.5 µM;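 active = mean activation of at least 80% with every replicate also reaching 80%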;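 also: 0% = neutral control wells and 100% = parthenolide positive control wells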
Starred values were filed as active, the others as inactive; ? = inconclusive; . = no result given; [ ] = another dose, or the depositor's remark. The list is not random: actives were taken first. Their share in the collection is about 2.7%.

SMILES	CFTR F508del cor	GSIS activator	HIV Env fusion	Wnt bcat act	MITF act
Cc1ccc(S(=O)(=O)N2CCN(CC(=O)Nc3ccc([N+](=O)[O-])cc3)CC2)cc1C	.	-31.9	24.0	-12.5	8.7
CCc1ccc(NC(=S)NC(=O)CC(C)C)cc1	-1.7	-3.6	-33.3	61.0*	50.7
Cc1nn2c(=O)cc(COC(=O)c3c(F)cccc3Cl)nc2s1	3.4	38.9	.	50.3*	61.3
C[C@@H]1CN([C@H](C)CO)S(=O)(=O)c2ccc(-c3cccnc3)cc2O[C@@H]1CN(C)C(=O)C1CCC1	0.6	-14.3	3.9[16.7 µM]	.	.
CC1CN(S(=O)(=O)c2ccc(C(=O)N3CCc4ccccc43)cc2)CC(C)O1 (stereo unspecified)	15.6*	-5.3	.	-0.6	.
O=C(Nc1ccc2ccccc2n1)c1ccccc1Br	-1.4	.	-88.8	35.1*	26.0
C[C@H](CO)N1C[C@H](C)[C@@H](CN(C)S(=O)(=O)c2ccc(F)cc2)Oc2cc(Br)ccc2S1(=O)=O	-4.1	-23.7	43.6[16.7 µM]	-2.1	.
CCOc1ccc(CCN2C(=S)N([C@@H](Cc3ccc(O)cc3)CN3CCC[C@@H]3CN3C(=S)NC[C@@H]3CC(C)C)C[C@@H]2Cc2ccc(O)cc2)cc1	4.3	-2.3	67.3*	-11.5	.
COCC(=O)Nc1ccc2c(c1)C(=O)N(C)C[C@H](OC)[C@@H](C)CN(CCC(F)(F)F)[C@@H](C)CO2	0.9	-10.7	-13.6[16.7 µM]	.	.
CC(C)C#Cc1ccc([C@H]2[C@H]3CN(C(=O)c4ccccn4)CC(=O)N3[C@H]2CO)cc1	3.3	-11.6	.	.	.
N#Cc1c(-c2ccc(Cl)cc2)ccn2nc(C3CCCCC3)nc12	.	.	-100.7	25.6	90.1*
COc1ccc(/C=C/C(=O)OCC(=O)NC2CCS(=O)(=O)C2)cc1 (stereo unspecified)	-3.0	-6.4	-4.9	3.2	6.1
O=C(Nc1ccc2ccccc2n1)c1ccccc1	-1.5	4.9	-73.1	18.0	29.3
Cc1ccc2cc(C#N)c(NCCNC(=O)C3CC3)nc2c1C	.	.	113.2*	0.9	-4.5
Cc1ccccc1-c1ccc([C@H]2[C@H](CO)N3C(=O)CN(C(=O)NC4CCCC4)C[C@@H]23)cc1	0.3	-23.3	.	.	.
Cc1cc(NC(=O)COc2ccccc2C)no1	0.6	2.5	-23.9	11.8	94.8*
CCC(=O)Nc1ccc2c(c1)OC[C@@H](C)N(CC1CCCCC1)C[C@@H](C)[C@H](OC)CN(C)C2=O	.	-6.2	.	.	.
Cc1c(/C=N/Nc2nc3ccccc3[nH]2)c2ccccc2n1C	-8.9	.	-172.1	11.6	.
O=[N+]([O-])c1ccccc1OCc1nc(-c2cccs2)no1	-0.9	-2.9	-160.2	8.4	119.0*
CO[C@H]1CN(C)C(=O)c2cc(NC(C)=O)ccc2OC[C@@H](C)N(CCC(F)(F)F)C[C@@H]1C	-1.4	-7.8	.	.	.
CC=Cc1ccc2n(c1=O)C[C@H]1[C@H](CO)[C@@H](C(=O)NCC3CCCCC3)[C@@H]2N1C(C)=O (mixture of isomers)	.	20.0	-6.9[16.7 µM]	.	.
N#CCCN(C(=O)CN1CCN(S(=O)(=O)c2ccc(Cl)s2)CC1)c1ccc(F)cc1	1.5	-10.3	62.4*	1.2	13.3
COC(=O)CNc1cc(S(=O)(=O)N2CCCCC2)ccc1Oc1ccc(C(=O)OC)cc1	8.7*	-19.9	0.6	-0.4	8.8
COc1ccc2c3c([nH]c2c1)[C@H](CO)NCC31CCN(C(=O)C2CCCC2)CC1	1.6	0.3	.	.	.
C[C@@H]1CCCCO[C@@H](CN(C)C(=O)C2CCCCC2)[C@@H](C)CN([C@H](C)CO)C(=O)c2cc(NC(=O)CCCN(C)C)ccc2O1	2.1	16.2	-15.9[16.7 µM]	.	.
SMILES	CFTR F508del cor	GSIS activator	HIV Env fusion	Wnt bcat act	MITF act
CCCNC(=O)N1CC2(CCN(Cc3ccncc3)CC2)c2c(n(C)c3cc(OC)ccc23)[C@@H]1CO	.	-11.5	.	.	.
CN1C(=O)c2cc(NC(=O)c3cscn3)ccc2OC[C@H]2O[C@H](CC(=O)NCc3ccc(Cl)c(Cl)c3)CC[C@@H]21	-0.4	-13.5	?	.	.
COc1ccccc1C#Cc1ccc2c(c1)O[C@H](CN(C)Cc1ccncc1)[C@@H](C)CN([C@@H](C)CO)S2(=O)=O	2.8	3.8	47.7*[16.7 µM]	.	.
COc1ccc(N=Cc2nc(-c3ccco3)oc2O)cc1	.	.	.	.	98.7*
Cc1cccc(C)c1NC(=O)CSc1nc(-c2ccco2)cc(C(F)(F)F)n1	0.4	15.2	.	-4.5	-7.2
N#Cc1cccc(NC(=O)COC(=O)Cn2nc(-c3ccccc3)oc2=O)c1	0.4	.	.	37.8*	10.7
CCN1CCN(S(=O)(=O)c2ccc(Cl)c(C(=O)Nc3ccccc3N3CCCC3)c2)CC1	2.3	-24.4	80.5*	-2.3	-2.1
COc1ccc(NC(=O)c2sccc2SCc2cccc(C(F)(F)F)c2)cc1	.	.	80.0*	.	9.2
COc1ccc(NC(=O)N(C)C[C@@H]2Oc3ccc(NC(=O)Nc4ccccc4)cc3C(=O)N([C@@H](C)CO)C[C@@H]2C)cc1	0.4	-3.7	.	.	.
O=C(O)c1cc(-c2ccc(-c3c(-c4ccc5c(c4)OCO5)noc3-c3ccsc3)cc2)nc2ccccc12	0.7	.	-52.0	22.0	96.5*
COCc1cc(=O)[nH]c2cc(NC(=O)C3CC3)c(C)cc12	.	.	0.1	50.0*	-16.7
Cc1ccc(N=Cc2nc(-c3ccc(C)cc3)oc2O)cc1	-3.1	4.3	-1.8	-0.3	15.6
CCC(=O)Nc1cccc(-c2ccc(N3CCN(C)CC3)nn2)c1	.	.	.	.	85.0*
Cc1nn(-c2ccccc2)c(C)c1/C=N/Nc1nc2ccccc2[nH]1	.	-19.0	-342.3	172.8*	24.9
CCC(C)C(=O)Nc1ccc(S(=O)(=O)N2CCCC2)cc1 (stereo unspecified)	-4.0	1.9	2.5	0.0	-3.8
Nc1[nH]nc2nc(N3CCOCC3)nc(-c3ccccc3)c12	.	.	67.1*	.	.
CCC(=O)N(C)C[C@@H]1Oc2ncc(C#CCC(C)C)cc2C(=O)N([C@H](C)CO)C[C@@H]1C	-1.6	9.7	-0.6[16.7 µM]	.	.
CSc1ccccc1C(=O)OCC(=O)Nc1cccnc1Cl	2.1	43.4*	.	0.3	12.9
OCCC1CN(Cc2nc(-c3ccccc3)cs2)CCN1C1CCCC1 (stereo unspecified)	0.2	-6.3	-8.2	33.8*	6.7
